Source: ChEMBL document CHEMBL3433997, “St. Jude Leishmania screening dataset” (2016)

target: Hexose transporter 1 (Plasmodium falciparum) (UniProt O97467); experiment: ST_JUDE_LEISH: Cytotoxicity at 2uM final concentration against transgenic Leishmania Mexicana promastigotes LmPfHT that are glucose transport deficient and complemented with the Plasmodium falciparum hexose transporter. Activity is measured by DNA content using SYBR green in vitro; assay type: functional

Structure (SMILES) | inhibition
O=C(Nc1ccccc1)N1CCOC(CCN2CCC(F)(F)CC2)(c2ccc(Cl)c(Cl)c2)C1 (stereo not given) | 4.85%
COc1ccc(-c2cccc(NC(=O)c3cccc(C#N)c3)c2)cc1CN1CCNCC1 | 11.2%
COc1ccc(CCn2c(=N)c(C(=O)NCc3ccc(C)cc3)cc3c(=O)n4ccccc4nc32)cc1 | 3.72%
NC(=O)c1cccc(Nc2nccc(Nc3ccc(Oc4cccc(Cl)c4)c(Cl)c3)n2)c1 | 9.87%
CC(=O)Nc1ccc(CN2CCC(NC(=O)c3ccc(-c4cccc(Cl)c4)s3)CC2)cc1 | -0.15%
O=C(Nc1cccc(CN2CCN(C(=O)c3cccc(F)c3)CC2)c1)c1cccs1 | 1.04%
OC(CNc1ccnc(Nc2cccc(Cl)c2)n1)c1cccc(C(F)(F)F)c1 (stereo not given) | 11.6%
Cc1cccc2nc(-c3ccc(-c4ccc(CN5CCC(C(N)=O)CC5)cc4)cc3)[nH]c12 | 5.37%
CCN(CC)CCCC(C)Nc1ccnc2ccc(OC)cc12 (stereo not given) | 8.91%
Cc1cc(CN2CCC(C(=O)Nc3ccc(-c4nc5ccccc5[nH]4)cc3)CC2)oc1C | 16%
COc1cc(Nc2nc(N)c3cc(OC)c(OC)cc3n2)cc(OC)c1 | 5.6%
Cc1nc(N)nc(N)c1-c1ccc(Br)c([N+](=O)[O-])c1 | 2.99%
CN(C)CCCOc1cc(NC(=O)Nc2ccc(-c3ccncc3)c3ccccc23)ccc1I | 6.1%
O=C(Nc1cccc(CN2CCCN(Cc3ccsc3)CC2)c1)c1ccc(Cl)c(Cl)c1 | 2.57%
COc1cc(C=NN=c2cc(C)[nH]c3ccccc23)cc(OC)c1OC | 4.95%
Cc1ccc2[nH]c(C3CCCNC3)c(-c3ccncc3)c2c1 (stereo not given) | 9.43%
CC(C)c1sc(N2CCN(C)CC2)nc1C(=O)NCCc1ccc(Br)cc1 | 1.28%
Oc1ccc(CCCc2cc(Oc3c(I)cc(CCc4ncc[nH]4)cc3I)ccc2O)cc1 | -0.28%
COc1ccc(C(C)Nc2nc(N)c3cc(OC)c(OC)cc3n2)cc1 (stereo not given) | 4.66%
O=C(Cc1ccccc1)NC(CCN1CCC(O)(c2cccc(C(F)(F)F)c2)CC1)c1ccc(Cl)c(Cl)c1 (stereo not given) | 1.61%

Structure (SMILES) | inhibition
O=C(/C=C/c1ccc(Cl)c(Cl)c1)NCCCCCN1CCC(NC(=S)Nc2ccc(Cl)cc2)CC1 | 8.02%
Cc1cc(N/N=C/c2cccc([N+](=O)[O-])c2)c2ccc(F)cc2n1 | 2.8%
CN(C)Cc1cccc(-c2ccc(Nc3nccc(NCC(O)c4ccccc4)n3)cc2)c1 (stereo not given) | 3.43%
O=C(/C=C/c1ccc(Cl)c(Cl)c1)NCCCCN1CCCN(C(=O)Nc2ccc(Cl)c(Cl)c2)CC1 | 0.32%
COc1ccc2nc3cc(Cl)ccc3c(NCCCCN3CCNCC3)c2c1 | 6.49%
O=C(/C=C/c1cccc(C(F)(F)F)c1)NCCCCCN1CCC(c2c[nH]c3ccccc23)CC1 | 3.58%
CCOc1ccc2c(=NN=Cc3ccccc3F)cc(C)[nH]c2c1 | 1.33%
CCc1nc2nc(C)cc(Nc3ccc(F)c(Cl)c3)n2n1 | -3.69%
CC(C)N1CCN(CCCCNc2c3ccccc3nc3ccccc23)CC1 | 41%
Cc1cccc(N2C(N)=NC(N)=NC2(C)C)c1C | 1.41%
CCN(CC)CCNc1cc(C)nc(NC(=N)Nc2ccc(Cl)cc2)n1 | 6.42%
O=C(Nc1ccc(C(F)(F)F)cc1)c1ccc(S(=O)(=O)NC2CCN(CC3CCCCC3)CC2)cc1 | 0.54%
CCN(CC)CCN(Cc1ccc(-c2ccc(C(F)(F)F)cc2)cc1)C(=O)Cn1c(CCc2cccc(F)c2F)cc(=O)cc1-c1ccccc1 | 3.45%
O=C1Nc2cccc3c2C1(CCCN1CCC(c2c[nH]c4cc(C(F)(F)F)ccc24)CC1)CCC3 (stereo not given) | -2.03%
CN(C)c1ccc(C=C2SC(=N)N(c3nccs3)C2=O)cc1 | 5.28%
CN1CCCN(Cc2cccc(-c3cccc(NC(=O)c4ccc(Cl)cc4)c3)c2)CC1 | 4.21%
Cc1nn(-c2cccc(C(F)(F)F)c2)c2sc(C(=O)NC3CCN(C(C)C)CC3)cc12 | -1.04%
COc1ccccc1N1CCN(CCCCNC(=O)c2ccc(NC(=O)c3ccc(OC(F)(F)F)cc3)cc2)CC1 | -0.16%
COc1ccc(OC)c(-c2cccc(-c3cccc(NC(=O)c4ccc([N+](=O)[O-])o4)c3)n2)c1 | 9.55%
CC(C)Cc1nc(N2CCOCC2)c2nnn(Cc3ccccc3)c2n1 | 1.31%
